HT1080NT lethal – kills 2HG-producing HT-1080-NT fibrosarcoma cells | HT-1080-NT fibrosarcoma viability, CellTiter-Glo ATP luminescence, 48 h | Potency, µM (doses to about 46.1 µM), for inactives: at the top dose activity, negative = less viability, actives largely listed as cytotoxic | hit rate 1.6% among 360,000 | AID 686970;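 note: NT is the 2HG producing partner of a matched IDH1 knockdown line; potency is the fitted concentration of half-maximal effect; 0% = DMSO-treated cells and -100% = media-only wells without cells; nearly all actives have a fitted effect of over 55% in size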
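HT-1080-NT; 750 cells/well; 5% FBS RPMI; 48 h compound, 37 degrees C; CellTiter-Glo luminescence; curve fitting and curve-class assignment.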
HT1080 IDH1KD tx – kills HT-1080 cells with IDH1 knockdown; HT-1080 IDH1 knockdown viability, ATP luminescence, 48 h; Potency, µM (highest dose often 46.1 µM), for the others: at the highest dose activity, negative = toxicity, most hits filed as cytotoxic; hit rate 2% among 360,000;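 note: potency is the fitted concentration of half-maximal effect; 0% = DMSO wells and -100% = cell-free medium wells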
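HT-1080-IDH1KD cells (IDH1 knocked down), 750/well in RPMI with 5% FBS, treated with compound 48 h at 37 degrees C. Viability by CellTiter-Glo luminescence, normalised to DMSO and no-cell wells; concentration-response curves classed.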
IL-1B inflam inh – inflammasome signaling inhibition, IL-1 beta readout. activity change, % at 57.5 µM. AID 743279. THP-1 LPS/ATP IL-1B secretion, AlphaLISA, 16 h; stronger effect = lower value. hit rate 4.7% among 360,000; in the data active = activity change below about -50%; inconclusive = mostly about -30% to -49%
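Secreted IL-1B measured by AlphaLISA bead assay after 16 h compound exposure of THP-1 cells; compounds (final up to 57.5 uM) added 1 h before LPS (250 ng/mL) and ATP (1.25 mM) stimulation; lower signal means less secretion.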
DT40 TDP1 no CPT – qHTS for Inhibitors of human tyrosyl-DNA phosphodiesterase 1 (TDP1): qHTS in cells in absence of CPT | DT40 Tdp1-/- hTDP1 cells, no CPT, ATP luminescence, 48 h | Potency, µM (highest dose often 46.2 µM), for the others: top-dose activity change, negative = growth inhibition, usual class: inhibitors | hit rate 15% among 420,000; note: potency is the fitted concentration of half-maximal effect; nearly all actives have a fitted effect of over 55% in size
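DT40 Tdp1-/-;hTDP1 cells, no CPT (DMSO vehicle only), 400 cells/well; compounds pin-transferred; ≥48 hr, 37 °C; CellTiter-Glo 30 min RT dark, luminescence read.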
DT40 TDP1 CPT – growth inhibition of DT40 Tdp1-/-;hTDP1 cells with camptothecin (screen for TDP1 inhibitors); chicken DT40 Tdp1-/-;hTDP1 cells + 20 nM CPT, ATP luminescence, 48 h; Potency, µM (series often up to 46.2 µM), inactives show top-dose activity change, negative = growth inhibition, actives largely listed as inhibitors; hit rate 12% among 420,000; note: potency is the fitted concentration of half-maximal effect; nearly all actives have a fitted effect of over 55% in size
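Chicken DT40 Tdp1-/- cells complemented with human TDP1, 400 cells/well, exposed to compounds plus 20 nM camptothecin for at least 48 h at 37 C; viability read as ATP content by CellTiter-Glo luminescence.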
* marks the source's active call; other numbers are inactive results; ? = inconclusive; . = no result shown. Shown are actives, neighbours in structure and some others; about 19% of the full set was active somewhere. Unless noted, calls come from the whole dose curve; as a rule, active = well fitted curve in the direction sought with a large enough effect; inconclusive = small, poorly fitted or top-dose-only effect, or another doubt; inactive = no such curve, though single readings can be large; an effect the other way counts as inactive or inconclusive. Unless noted, % is set by controls: 0 for no effect and ±100 for the full control effect.

SMILES	HT1080NT lethal	HT1080 IDH1KD tx	IL-1B inflam inh	DT40 TDP1 no CPT	DT40 TDP1 CPT
CCCN1CCN(C(=O)c2nn(-c3ccc(OC)cc3)c(=O)c3c2c2ccccc2n3C)CC1	0%	8%	54	?	?
Cn1c2ccccc2c(=O)c2ccc(Cl)cc21	-1%	0%	-25	-29%	-3%
CC(=O)N1CCc2c(sc3c2c(=O)n(CCc2ccccc2)c(=O)n3Cc2ccccc2C)C1	.	.	.	16µM*	15µM*
CC(C)NC(=O)N(C)C[C@@H]1Oc2cc(Br)ccc2S(=O)(=O)N([C@@H](C)CO)C[C@H]1C	5%	8%	-2	3%	4%
CCOc1cc(/C=C/C(=O)OCC(=O)NC2CCS(=O)(=O)C2)ccc1OCc1ccccc1 (stereo not drawn)	-1%	-4%	14	-9%	22%
C[C@@]12C(=O)Nc3cc(F)c(F)cc3C(=O)N1[C@H]1c3ccccc3OC[C@@H]1[C@@H]2c1ccccc1	-25%	-25%	-63*	18µM*	?
COc1cccc(-c2cc(C(=O)N3CCN(Cc4ccccc4)CC3)no2)c1	6%	13%	11	-16%	-21%
COc1ccc(-c2cn3c(C)c(C(=O)N4CCc5ccccc5C4)sc3n2)cc1	-21%	?	54	21µM*	18µM*
COc1ccc(NC(=S)N2CCC(C(=O)c3ccc(OC)cc3)CC2)cc1	-15%	-24%	7	16µM*	?
CCSc1cnn(-c2ccccc2)c(=O)c1Cl	?	?	-94*	?	6%
Cc1ccc(Cl)cc1N1CCN(CC(=O)NC2CCCc3ccccc32)CC1 (stereo not drawn)	?	?	-9	16µM*	?
Cc1c(Cl)cccc1NC(=S)N(Cc1cccnc1)Cc1ccccc1Cl	0%	-27%	-9	?	-3%
Cc1cccc(C)c1NC(=O)C(c1ccnc2ccccc12)n1c(=O)c(-c2ccco2)nc2ccccc21 (stereo not drawn)	-18%	-17%	-8	16µM*	?
CCc1ccc(C(=O)COc2ccc(NC(C)=O)cc2)cc1	0%	6%	-6	-4%	5%
CCn1cc([N+](=O)[O-])c(C(=O)Nc2nc(-c3ccc(C)c(C)c3)c(C)s2)n1	?	10µM*	1	-24%	?
Cc1c(/C=N\NC(=O)C2COc3ccccc3O2)c2ccccc2n1C (stereo not drawn)	0.65µM*	0.65µM*	3	0.92µM*	0.73µM*
O=C(c1cc2ccccc2cc1O)N1CCN(c2cccc(Cl)c2)CC1	11%	2%	-1	?	?
COc1cc(Nc2nn(-c3ccc(OC(F)(F)F)cc3)nc2C(C)=O)cc(OC)c1	.	.	.	-17%	-8%
Cc1ccccc1CSc1nnc2[nH]c(=O)cc(C)n12	.	.	.	-2%	5%
CCOc1ccc2nc(SC3CC(=O)N(c4ccc(C)cc4)C3=O)sc2c1 (stereo not drawn)	-3%	?	15	4.6µM*	4.6µM*
Cc1[nH]c2ccccc2c1C(=O)COC(=O)C1CC(O)CN1S(=O)(=O)c1ccc(Cl)cc1 (stereo not drawn)	-27%	?	-76*	?	?
CCC(CO)Oc1cc(NCc2cccc(OC)c2)c2ncn(C(C)C)c2c1 (stereo not drawn)	8%	0%	-4	?	21µM*
COc1c(C)cc(Br)cc1C(=O)Nc1cccc(NC(=O)c2ccco2)c1	-1%	9%	-27	?	?
CCc1ccc(Nc2n[n+](-c3ccccc3)c(-c3cccc(C)c3)s2)cc1	-26%	-18%	-20	5.8µM*	7.3µM*
COc1cc(OC)cc(-c2sc3ccc(OC)cc3c2-c2ccc(OCCN3CCCCC3)cc2)c1	?	-29%	-23	?	?
SMILES	HT1080NT lethal	HT1080 IDH1KD tx	IL-1B inflam inh	DT40 TDP1 no CPT	DT40 TDP1 CPT
C=CCn1c(SCC(=O)NC(=O)Cc2ccccc2)nnc1-c1ccccc1F	3%	7%	8	-18%	-2%
CN1CCN(NC(=O)c2ccc(COc3ccccc3Br)o2)CC1	-7%	-3%	-9	?	?
CCc1ccc(CN(C)C(=O)c2cc(COc3cc(C)c(Cl)c(C)c3)on2)nc1	?	?	0	?	16µM*
CC(C)CC(=O)/C=C/n1c(=S)oc2ccccc21	-11%	?	-106*	2.3µM*	3.3µM*
COc1ccc(C)cc1NC(=O)c1ccc2c(=O)n3c(nc2c1)CCCCC3	5%	?	9	?	15µM*
CC1CCCCN1C(=O)CSc1nnc(-c2ccco2)o1 (stereo not drawn)	16%	-4%	-13	-17%	-7%
CCOc1ccc2[nH]cc(S(=O)(=O)c3ccc(C)cc3)c(=O)c2c1	5%	0%	4	?	?
Cc1ccccc1Cn1cnc2ccccc21	3%	-11%	-10	21µM*	18µM*
O=C(N/N=C1/SCC(=O)N1Cc1ccco1)c1ccccc1F	17%	18%	1	-5%	2%
Cc1cc(/C=N\NC(=O)CC(=O)NC2CCCCC2)c(C)n1-c1ccc(Cl)cc1	-4%	?	-9	?	?
CCO[C@H]1OC(C(=O)NCc2nc3ccccc3[nH]2)=C[C@@H](c2ccc(C(F)(F)F)cc2)[C@@H]1CCCO	-19%	-22%	?	16µM*	?
Cc1ccccc1-c1nc(CN2CCC(C(=O)NCCCN3CCCC(C)C3)CC2)c(C)o1 (stereo not drawn)	18µM*	9.2µM*	.	?	?
CCOC(=O)c1c(NC(=O)CC)sc2c1CCN(Cc1ccccc1)C2	-19%	-7%	9	?	?
CCNC(=O)C1(C)CCN(Cc2ccccc2-c2ccccc2)C1 (stereo not drawn)	22%	11%	16	?	?
CCOC(=O)CCN(Cc1cccs1)S(=O)(=O)c1ccc(Cl)cc1	-1%	3%	32	-7%	1%
COc1ccc(-c2nnc(NC(=O)c3ccc(S(=O)(=O)N4COCC4(C)C)cc3)o2)cc1	?	8.2µM*	25	3.7µM*	3.7µM*
COc1cc(C(=O)NCCSc2ccccc2)cc(OC)c1OC	3%	-3%	15	?	-3%
CCC(CC)COC(=O)C1=C(C)NC(=O)NC1c1ccc2c(c1)OCO2 (stereo not drawn)	-27%	?	-79*	?	-12%
CC(=O)c1ccc(C(=O)N2CCc3c([nH]c4ccccc34)C2c2cccc(C)n2)s1 (stereo not drawn)	-21%	?	-67*	15µM*	23µM*
CN(C(=O)COC(=O)/C=C/c1cccc([N+](=O)[O-])c1)C1CCS(=O)(=O)C1 (stereo not drawn)	23µM*	16µM*	-9	0%	-12%
CN(C)CCCN(C(=O)c1cccs1)c1nc2cc3c(cc2s1)OCO3	-12%	2%	-10	?	-18%
CCNc1ncc2nc(-c3cc(F)cc(F)c3)c(=O)n(C)c2n1	.	.	.	-1%	-6%
COc1ccc(-c2noc(CCC(=O)NCCN3CCN(c4ccccc4F)CC3)n2)cc1	-5%	-2%	-10	15µM*	16µM*
O=C(Cc1ccc(Br)cc1)N1CCN(c2ccccc2O)CC1	-8%	-23%	-26	-12%	2%
CN1C(=O)C(Cl)(Cl)C(=O)c2ccccc21	18µM*	?	-91*	16µM*	15µM*
O=C(NC1CS(=O)(=O)CC1NCc1ccco1)c1ccccc1 (stereo not drawn)	-1%	0%	-6	-2%	-3%
